This passage reports Potency results from PubChem BioAssay (Tox21).

Structures are written as SMILES. Several values for one entry are separate records, joined by “and”; a condition that tells them apart may be missing. Equal entries are not always repeated. More than one record can exist for a structure, and the calls need not agree. Activity calls are given as the source filed them. A call without a number means that no potency is given here. The call rests on the fitted dose curve.
Potency means the concentration at half of the fitted maximal effect.

This test deals with Thyrotropin-releasing hormone receptor (Homo sapiens) (UniProt P34981). Description: qHTS assay to identify small molecule agonists of the thyrotropin-releasing hormone receptor (TRHR) signaling pathway (AID 1346891). To be noted: TRHR-HEK293 calcium fluorescence, agonist mode; series mostly up to 57.6 µM. From the text: National Center for Advancing Translational Sciences [NCATS] NIH Chemical Genomics Center [NCGC] U.S. Environmental Protection Agency [EPA] National Institutes of Environmental Health Sciences [NIEHS] National Toxicology Program [NTP] Assay overview: Thyrotropin-releasing hormone (TRH) receptor (TRHR) is a G-protein-coupled receptor which binds the tripeptide thyrotropin releasing hormone. TRHR is found in the brain and, when bound by TRH, acts (through phospholipase C) to increase intracellular inositol trisphosphate. It plays a crucial role in the anterior pituitary where it controls the synthesis and secretion of thyroid stimulating hormone and prolactin. The TRHR-Hek293 assay is a cell-based assay, and it has the potential to screen G protein-coupled receptors. A compound/drug can either activate (agonist) or suppress (antagonist) GPCRs that can be monitored by levels of intracellular calcium. Using this assay, the Tox21 10K compound library was screened to identify potential TRHR agonists.
Chain of Thyrotropin-releasing hormone receptor (Homo sapiens) (P34981 whole entry, looked up): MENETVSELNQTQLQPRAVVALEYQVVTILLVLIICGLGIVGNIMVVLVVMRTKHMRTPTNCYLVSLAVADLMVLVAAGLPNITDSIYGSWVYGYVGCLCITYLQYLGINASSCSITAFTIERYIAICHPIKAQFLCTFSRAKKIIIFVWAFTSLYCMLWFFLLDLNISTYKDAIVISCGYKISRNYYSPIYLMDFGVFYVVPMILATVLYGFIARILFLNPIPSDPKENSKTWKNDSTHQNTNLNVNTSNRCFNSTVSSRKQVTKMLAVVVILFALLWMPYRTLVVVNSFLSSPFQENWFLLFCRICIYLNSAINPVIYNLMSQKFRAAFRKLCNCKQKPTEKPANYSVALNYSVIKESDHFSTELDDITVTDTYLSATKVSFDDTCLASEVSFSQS
Assay Protocol Summary: The TRHR-Hek293 cells were dispensed at 1500cells/4uL/well in 1536-well black-clear bottom plates using a Multidrop dispenser. After the assay plates were incubated at a 37 C/5% CO2 incubator for 18 hours, 4 uL of Dye-Loading Solution was added to each well. The plates were incubated at 37 C for 2 hours. For agonist mode, 23 nL of compounds dissolved in DMSO, positive controls or DMSO only was transferred to the assay plate by a pin tool. The fluorescence intensity in the plates was measured using FDSS 7000EX kinetic plate reader for 3 min at 1 sec intervals. Each test compound was measured at 15 concentrations and in triplicates.
Turning to `CCNc1nc(NC(C)C)nc(SC)n1`, the Potency result was “inactive”.
Then `CCNc1nc(NC(C)(C)C)nc(SC)n1`, with “inactive”; and `Cc1cccc([N+](=O)[O-])c1`, with “inactive”; and `Cc1ccc(N)cc1Cl`, with “inactive”.
On to `c1cc2c3c(cccc3c1)CC2`, for which the Potency entry was “inactive”.
Turning to `NCC(O)c1ccc(O)cc1` (stereo not given), the Potency result is “inactive”.
Then `Nc1ccc(Cc2ccc(N)cc2)cc1`, with “inactive”.
For `CN=C=S` the value was “inactive”; for `O=S(=O)(c1ccc(O)cc1)c1ccc(O)cc1`, “inactive”.
For `Cc1cc(Cl)ccc1O`, the Potency entry was “inactive”.
Then `O=NN1CCCCCCC1`, with “inactive”; and `COC(=O)c1ccccc1N`, with “inactive”; and `CN(N=O)c1ccccc1`, with “inactive”.
Then `C1CN2CCN1CC2`, with “inactive and 34.7 µM (active)”.
For `CC(C)(C)C(O)(CCc1ccc(Cl)cc1)Cn1cncn1` (stereo not given) the value was “inactive”; for `CC(C)NC(=O)N1CC(=O)N(c2cc(Cl)cc(Cl)c2)C1=O`, “inactive”.
With `CCN(CC)c1ccccc1`, the Potency result was “inactive”.
Regarding `CCc1cccc(C)c1N(C(=O)CCl)C(C)COC` (stereo not given), the Potency entry was “inactive”.
Then `CC(=O)C=C(C)C`, with “inactive”.
`Clc1ccccc1Cl`: the Potency result was “inactive”.
For `CNC(=O)Oc1ccccc1OC(C)C` the value was “inactive”.
Then `Nc1ccc(Br)cc1`, with “inactive”.
For `CCOP(=S)(OCC)Oc1cnc2ccccc2n1` the value was “inactive”; for `CN(C)CCO`, “inactive”; for `CC(Oc1ccc(Cl)cc1Cl)C(=O)O` (stereo not given), “inactive”.
As to `CCOC(=O)c1ccccc1C(=O)OCC`, the Potency entry is “inactive”.
For `CN(C)[C@@H]1C(=O)C(C(N)=O)=C(O)[C@@]2(O)C(=O)C3=C(O)c4c(O)cccc4[C@@](C)(O)[C@H]3C[C@@H]12` the value was “inactive”.
Regarding `CN1C(=O)CN=C(c2ccccc2)c2cc(Cl)ccc21`, the Potency result is “inactive”.
Consider `O=[N+]([O-])c1ccccc1`, for which the Potency entry was “inactive”.
Then `[N-]=[N+]=[N-]`, with “inactive”; and `CCCN(CCC)N=O`, with “inactive”.
For `Nc1c(Cl)c(Cl)nc(C(=O)O)c1Cl` the value was “inactive”; for `CCCCN(CC)C(=O)SCCC`, “inactive”; for `CCCCCOC(=O)c1ccccc1C(=O)OCCCCC`, “inactive”.
Then `CC(NC(C)(C)C)C(=O)c1cccc(Cl)c1` (stereo not given), with “inactive”.
Consider `ClCc1cccnc1`, for which the Potency result is “inactive”.
For `CON(C)C(=O)Nc1ccc(Cl)c(Cl)c1` the value was “inactive”; for `C=CCO`, “inactive and 8.71 µM (active)”; for `OC(O)C(Cl)(Cl)Cl`, “inactive”.
With `O=c1[nH]c2ccccc2c(=O)o1`, the Potency entry is “inactive”.
